Assay outcomes deposited in PubChem BioAssay by Buhrlage Lab, Dana-Farber Cancer Institute and Novartis Institutes for BioMedical Research (Cambridge, Mass).
Hits are enriched below; roughly 13% of the tested compounds scored in any of these assays.
USP30 block: inhibitors of human USP30 deubiquitinase | purified USP30, Ub-rhodamine cleavage fluorescence | inhibition, % at 25 µM | hit rate 5.3% among 47,000 | AID 1645860
USP17 inh: human USP17-like deubiquitinase inhibition; hit rate 6.5% among 47,000; purified USP17, Ub-rhodamine cleavage fluorescence, 3 h; inhibition, % at 50 µM; AID 1645855
Target sequence (A8MUK1 whole entry, looked up): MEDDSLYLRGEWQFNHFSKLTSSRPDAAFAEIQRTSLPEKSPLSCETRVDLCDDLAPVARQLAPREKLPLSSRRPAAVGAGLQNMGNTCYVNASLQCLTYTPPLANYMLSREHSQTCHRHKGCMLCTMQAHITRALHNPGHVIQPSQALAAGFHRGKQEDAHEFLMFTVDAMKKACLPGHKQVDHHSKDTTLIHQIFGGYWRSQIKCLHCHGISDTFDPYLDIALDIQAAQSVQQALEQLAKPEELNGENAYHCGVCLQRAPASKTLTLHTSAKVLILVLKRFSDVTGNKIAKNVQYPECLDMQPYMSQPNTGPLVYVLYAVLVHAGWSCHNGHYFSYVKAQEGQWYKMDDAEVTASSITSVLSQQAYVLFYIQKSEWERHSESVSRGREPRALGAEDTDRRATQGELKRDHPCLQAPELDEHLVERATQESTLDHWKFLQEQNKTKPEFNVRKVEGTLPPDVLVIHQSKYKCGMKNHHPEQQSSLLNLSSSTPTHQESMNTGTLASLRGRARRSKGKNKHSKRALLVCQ
USP8 inh: inhibitors of human USP8 deubiquitinase; P40818; AID 1645853; hit rate 4.2% among 47,000; purified USP8, Ub-rhodamine cleavage fluorescence, 30 min; inhibition, % at 20 µM
USP10 inh: blocks human USP10 ubiquitin-rhodamine cleavage; Q14694; purified USP10, Ub-rhodamine fluorescence, 60 min; inhibition, % at 20 µM; hit rate 1.1% among 47,000; AID 1645856
UCHL1 inh: blocks human UCHL1 ubiquitin-rhodamine cleavage | hit rate 0.2% among 47,000 | inhibition, % at 20 µM | AID 1645859 | P09936 | purified UCHL1, Ub-rhodamine cleavage fluorescence
USP7 inh: blocks human USP7 ubiquitin-rhodamine cleavage | purified USP7, Ub-rhodamine cleavage fluorescence | inhibition, % at 20 µM | Q93009 | hit rate 0.3% among 47,000
An asterisk follows results filed as active; . = not tested or not shown. No stated cut-off is given here; in the data, active means inhibition above about 30%; inactive means the rest.

SMILES | USP30 block | USP17 inh | USP8 inh | USP10 inh | UCHL1 inh | USP7 inh
CCC(C(=O)N1CCc2cc(OC)c(OC)cc2C1COc1ccccc1OC)c1ccccc1 (configuration not stated) | 15 | 31* | 59* | 5 | 7 | 6
O=C(NCc1ccc(CN2CCCC2)cc1)c1cc2ccccc2[nH]c1=O | 28 | 65* | 8 | 0 | 7 | 6
Cc1ccccc1-c1nc(CS(=O)(=O)CC(=O)Nc2ccccc2Cl)c(C)o1 | 4 | 11 | 9 | 12 | 1 | 2
COc1ccc(C)cc1NC(=O)c1ccc(N2CCOCC2)nn1 | 54* | 52* | -26 | -4 | 1 | 0
CN1CCN(Cc2cccnc2)C(=O)C12CCN(Cc1ccc[nH]1)CC2 | -14 | 46* | 40* | -8 | 0 | -139
Cc1sc2ncnc(OCc3ccc([N+](=O)[O-])cc3)c2c1C | -99 | -4 | -136 | -4 | 0 | -87
O=C(c1ccccc1)C1CCN(C(=O)c2ccccc2)CC1 | 9 | -2 | -93 | -1 | 0 | -12
O=C(NCc1ccc2c(c1)OCO2)c1c(O)c2cccnc2n(-c2ccccc2)c1=O | -4 | -1 | 81* | -2 | -4 | 4
Cc1nn2c(S(=O)(=O)N3CCN(c4ccccc4F)CC3)c(C)nc2s1 | 1 | 0 | 3 | 2 | 1 | 2
O=C(CSc1cn(Cc2ccccc2Cl)c2ccccc12)N1CCOCC1 | 37* | 14 | -35 | 2 | 6 | -100
COC(=O)c1ccc(CNC(=O)C2(c3cccc(F)c3)CCCC2)cc1 | 17 | 10 | 8 | 4 | 8 | 5
COc1ccc2c(c1)c1ncn(CCC3=CCCCC3)c(=O)c1n2C | 31* | 16 | 15 | 7 | 8 | -68
CC(=O)Nc1ccc(S(=O)(=O)N2CC=C(c3cn(C(C)C)c4ncccc34)CC2)cc1 | -25 | -1 | -1 | -2 | 2 | 1
COc1ccc(Nc2ncc(C(=O)Nc3ccc(Oc4ccccc4)cc3)c3ccccc23)cc1 | 68* | 19 | 20 | 8 | 7 | 2
O=C(Nc1ccccc1Cl)c1cc(-c2ccncc2)n[nH]1 | 92* | 74* | -11 | -2 | 0 | 14
Fc1ccc(-c2noc(-c3nnc(NCc4cccnc4)c4ccccc34)n2)cc1 | -3 | 75* | 0 | 1 | -4 | 4
O=C(NCc1ccc2c(c1)OCO2)c1nc(-n2cnnc2)ccc1Br | 39* | 35* | -6 | 7 | 1 | -11
COc1ccccc1CNC(=O)c1ccccc1-c1ccccc1C#N | 12 | 2 | -3 | 3 | 1 | -4
COCC(=O)N1CCCC(c2cc(-c3cc(C)[nH]n3)nc(C)n2)C1 (configuration not stated) | 6 | 3 | -2 | -2 | 1 | 7
Cc1cc(C(=O)CN2CCN(Cc3ccc4c(c3)OCO4)CC2)c(C)n1-c1ccc2c(c1)OCO2 | -16 | 55* | 21 | -8 | 0 | -8
Fc1ccccc1-c1nnc(SCc2ccccc2)n1Cc1ccccc1 | 56* | 48* | 29 | 12 | 6 | 1
CCOC(=O)N1CCN(c2cc(C(C)C)nc3nc(-c4cccnc4)nn23)CC1 | 33* | 25 | 1 | 1 | 0 | 5
COc1cc2c(cc1OC)[C@H](C)N(CC1C(=O)O[C@@H]3C[C@@]4(C)CCC[C@H](C)C4=C[C@H]13)CC2 (some centres not stated) | -236 | -19 | 45* | -9 | -14 | -16
Cc1ccc(S(=O)(=O)N2CCC(n3cnc4ccc(C)cc4c3=O)CC2)cc1 | 35* | 18 | 0 | 2 | 7 | 8
COc1ccccc1-c1nc(-c2nnn(Cc3ccc(C)cc3)c2C)no1 | 30* | 4 | 5 | 13 | 6 | -10
SMILES | USP30 block | USP17 inh | USP8 inh | USP10 inh | UCHL1 inh | USP7 inh
Cc1ccc(N2CC(c3nnc(NC(=O)CCc4ccccc4)s3)CC2=O)cc1C (configuration not stated) | 0 | -11 | -1 | 17 | -2 | 0
CCN(CC)c1nc(F)c2c(c1F)S(=O)(=O)CCN2Cc1ccccc1 | 24 | 64* | 95* | -9 | 9 | -1
O=C(NC1CCN(c2nnc3ccccn23)CC1)c1ccc(Cl)cc1 | 0 | 3 | -14 | 1 | 0 | 2
O=C(/C=C/c1ccccc1)N(Cc1ccc2c(c1)OCO2)Cc1nc2ccccc2c(=O)[nH]1 | -29 | -17 | -38 | 5 | 0 | 1
CC(C)(C)c1cc(NC(=O)CCc2ccccc2)no1 | 24 | 4 | 11 | 11 | -1 | 0
O=S(=O)(c1ccccc1Cl)N1CCN(CCOc2ccccc2)CC1 | -10 | 0 | -13 | 4 | 0 | 10
CC(=O)Nc1ccc(C(=O)N2CC[C@H](c3nc4ccccc4o3)C2)cc1 | -2 | . | -46 | -1 | -2 | -2
CCn1ccc2c(cc(C(=O)Nc3cccc(F)c3)n2C)c1=O | 12 | 39* | -7 | -3 | -2 | 1
N#Cc1c(N)nc2c(c1N)C(c1ccccc1)CO2 (configuration not stated) | 58* | 44* | 0 | 3 | -1 | 2
CC(=O)NC[C@H]1C[C@]2(C)[C@@H](CCCC[C@]2(C)O)N1C(=O)CCc1cccnc1 | 9 | 2 | 12 | 0 | 0 | 1
CC(=O)c1cccc(NC(=O)CCc2nc3cccnc3n2-c2ccccc2)c1 | -30 | -8 | -6 | -9 | -13 | -12
O=C(C1CN(C(=O)c2cnc3ccccc3n2)c2ccccc2O1)N1CCOCC1 (configuration not stated) | 1 | 26 | 70* | 0 | 4 | 0
O=C(NCc1ccc(F)cc1F)c1csc(C(=O)N2CCCC2)n1 | -9 | -1 | 5 | -1 | -2 | -4
O=C(NC1CCCC1)c1cccc(NC(=O)c2nsc3ccccc23)c1 | . | 31* | -1 | 1 | -2 | 2
CS(=O)(=O)N1CCN(c2ccc(NC(=O)COc3ccccc3)cc2)CC1 | 0 | -8 | -14 | 6 | -3 | 4
CCn1nccc1-c1cccc(-c2noc(-c3ccc(OC)cc3C)n2)c1 | -16 | 2 | 4 | 3 | 3 | 6
COc1ccc(-n2nc(C)c3c2NC(=O)CC3C(=O)c2ccc3c(c2)OCCO3)cc1 (configuration not stated) | 22 | 10 | 8 | -2 | 4 | 2
O=C(Cc1cccc(F)c1)N1CCC(n2c(=O)[nH]c3cncnc32)CC1 | -63 | -24 | -17 | -3 | -10 | -11
Cc1ccc(C)c(Cn2nnc3c(=O)[nH]c(C4CCN(S(=O)(=O)c5ccc(S(=O)(=O)NC6CC6)cc5)CC4)nc32)c1 | 52* | 30* | -42 | 26 | 7 | 13
